# Assay results from the supplement of paper PMC6555819.
# How the values were obtained:
# Test in all cases: PBM binding z-score (relative to random genomic background probes); higher = stronger binding; sequences stand for … in GC…GCGATTGACAGCGTAGAATGAAGG
# [1] = test system: FXR:RXRa (NR concentration 270 nM, RXRa partner concentration 90 nM)
# How it was run: (§1)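 Binding z-scores take random background probes as their reference. They come from custom Agilent 4×180K protein-binding microarrays incubated 1 h with ligand-free nuclear receptor dimers, with antibodies against each partner (one per run) detecting binding. Scanned fluorescence was regression-normalized.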
# [2] = test system: LXRa:RXRa (NR concentration 270 nM, RXRa partner concentration 90 nM)
# How it was run: as §1
# [3] = test system: LXRa homodimer (NR concentration 270 nM)
# How it was run: as §1
# [4] = test system: LXRb:RXRa (NR concentration 270 nM, RXRa partner concentration 90 nM)
# How it was run: as §1
# [5] = test system: LXRb homodimer (NR concentration 270 nM)
# How it was run: as §1
# [6] = test system: PPARa:RXRa (NR concentration 270 nM, RXRa partner concentration 90 nM)
# How it was run: as §1
# [7] = test system: PPARg:RXRa (NR concentration 180 nM, RXRa partner concentration 90 nM)
# How it was run: as §1
# [8] = test system: PPARg:RXRa 270nM:90nM, anti-RXR (NR concentration 270 nM, RXRa partner concentration 90 nM)
# How it was run: as §1
# [9] = test system: PPARg:RXRa 30nM:10nM, anti-RXR (NR concentration 30 nM, RXRa partner concentration 10 nM)
# How it was run: as §1
# [10] = test system: PPARg:RXRa 90nM:30nM, anti-RXR (NR concentration 90 nM, RXRa partner concentration 30 nM)
# How it was run: as §1
# [11] = test system: PPARg:RXRa DBDmut IVT, anti-RXR (DBD mutation: RXRa K156A/R161A, NR concentration 270 nM, RXRa partner concentration 90 nM)
# How it was run: as §1
# [12] = test system: PPARg:RXRa IVT, anti-PPARg (NR concentration 270 nM, RXRa partner concentration 90 nM)
# How it was run: as §1
# [13] = test system: PPARg DBDmut:RXRa IVT, anti-PPARg (DBD mutation: PPARg1 K132A/R137A, NR concentration 270 nM, RXRa partner concentration 90 nM)
# How it was run: as §1
# [14] = test system: PPARg DBDmut IVT, anti-PPARg (DBD mutation: PPARg1 K132A/R137A, NR concentration 270 nM)
# How it was run: as §1
# [15] = test system: PPARg homodimer (NR concentration 180 nM)
# How it was run: as §1
# [16] = test system: PXR:RXRa (NR concentration 270 nM, RXRa partner concentration 90 nM)
# How it was run: as §1
# [17] = test system: PXR homodimer (NR concentration 270 nM)
# How it was run: as §1
# [18] = test system: RARa:RXR (NR concentration 270 nM, RXRa partner concentration 90 nM)
# How it was run: as §1
# [19] = test system: RARa homodimer (NR concentration 270 nM)
# How it was run: as §1
# [20] = test system: RARb:RXRa (NR concentration 270 nM, RXRa partner concentration 90 nM)
# How it was run: as §1
Sequence,PBM binding z-score [1],PBM binding z-score [2],PBM binding z-score [3],PBM binding z-score [4],PBM binding z-score [5],PBM binding z-score [6],PBM binding z-score [7],PBM binding z-score [8],PBM binding z-score [9],PBM binding z-score [10],PBM binding z-score [11],PBM binding z-score [12],PBM binding z-score [13],PBM binding z-score [14],PBM binding z-score [15],PBM binding z-score [16],PBM binding z-score [17],PBM binding z-score [18],PBM binding z-score [19],PBM binding z-score [20]
CCTTACGGGGCACGAGGTTATAGCACGACGAGCG,0.567,0.879,-0.304,0.509,-0.823,2.26,2.22,2.19,0.265,1.49,1.87,2.38,0.9,-1.3,0.427,0.836,-0.487,1.6,-0.309,1.9
CAGCCTCGGTCAGGGCCAGTATAGGAGGAACGTT,-0.344,-0.223,-0.491,-0.601,-1.46,-0.701,-0.243,-1.13,-1.22,-1.45,-0.887,-0.552,-1.14,-2.31,-0.745,-0.881,-0.661,-0.746,-0.656,2.01
CGTCCAAGGTCAGCAGGTCAATGAAAGCGACGTG,6.32,4.32,0.919,3.56,-0.0922,5.37,5.19,5.03,1.33,3.38,3.22,3.95,-0.262,-0.753,2.98,4.21,0.593,5.49,0.0185,5.24
CGAACTTGGTCATTGACAGGACAGTGAATAGTAA,0.086,-0.0975,-0.179,0.228,-0.101,0.267,0.262,0.00224,-0.244,-0.0611,0.617,0.897,0.111,0.232,0.209,0.0575,0.147,0.48,0.507,0.912
CCTACTGGGCCAAAAGGGTCATTGATGCCGATAA,2.19,2.17,0.372,2.58,-0.642,3.78,3.54,4.35,1.7,3.87,4.13,3.9,-0.517,-1.13,2.18,3.16,0.631,3.57,-0.0364,2.74
ACAGGCAGGTGAGTGAAGGTAACTCAGCTGGACG,0.139,-0.0924,-0.455,-0.499,-0.66,0.119,0.199,-0.206,-0.505,-0.636,0.549,0.264,-0.867,-0.655,-0.302,-0.384,-0.354,-0.019,-0.662,0.283
TCGAGTAGGTTAGTCGGTGCATTCAGCCAACATA,-0.341,-0.428,-0.522,-0.341,-1.16,0.254,-0.329,0.678,1.05,0.958,1.78,1.93,-0.29,-0.55,0.152,0.147,-0.142,0.0978,0.0806,-0.085
